# Reference: the supplement of paper PMC8728848
# This excerpt belongs to a sample that is enriched for the strongest signals.
# How the values were obtained:
# Assay in all cases: glycan array binding signal (z-score within array); higher = stronger binding
# Settings in all cases: glycan notation: IUPAC condensed, linker removed; mutation: Y228A
# [1] = target: Fuc(a1-2)Gal(b1-3)GlcNAc(b1-3)[Gal(b1-4)GlcNAc(b1-6)]Gal(b1-4)Glc
# Procedure, shortened: (§1)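 Arrays were curated from the Consortium for Functional Glycomics database, 3228 in total, and kept only where the protein sequence was available. Binding is expressed as a within-array Z-score. This score was averaged across arrays of the same protein sequence at different concentrations or buffers and across linkers, and negative values can be read as non-binding.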
# [2] = target: Fuc(a1-2)Gal(b1-3)[Fuc(a1-4)]GlcNAc(b1-2)Man(a1-3)[Fuc(a1-2)Gal(b1-3)[Fuc(a1-4)]GlcNAc(b1-2)Man(a1-6)]Man(b1-4)GlcNAc(b1-4)[Fuc(a1-6)]GlcNAc(b1-4)[Fuc(a1-6)]GlcNAc
# Procedure, shortened: as §1
# [3] = target: Fuc(a1-2)Gal(b1-4)GlcNAc(b1-2)Man(a1-3)[Fuc(a1-2)Gal(b1-4)GlcNAc(b1-2)Man(a1-6)]Man(b1-4)GlcNAc(b1-4)GlcNAc
# Procedure, shortened: as §1
# [4] = target: Fuc(a1-2)Gal(b1-4)GlcNAc6S
# Procedure, shortened: as §1
# [5] = target: Fuc(a1-2)Gal(b1-4)[Fuc(a1-3)]GlcNAc(b1-3)GalNAc
# Procedure, shortened: as §1
# [6] = target: Fuc(a1-2)Gal6S(b1-4)Glc6S
# Procedure, shortened: as §1
# [7] = target: Fuc(a1-2)[Gal(a1-3)]Gal(b1-4)[Fuc(a1-3)]Glc
# Procedure, shortened: as §1
# [8] = target: Fuc(a1-2)[GalNAc(a1-3)]Gal(b1-3)GalNAc(a1-3)[Fuc(a1-2)]Gal(b1-4)GlcNAc
# Procedure, shortened: as §1
# [9] = target: Fuc(a1-2)[GalNAc(a1-3)]Gal(b1-3)GlcNAc(b1-3)GalNAc
# Procedure, shortened: as §1
# [10] = target: Fuc(a1-2)[GalNAc(a1-3)]Gal(b1-4)GlcNAc(b1-3)[Fuc(a1-2)[GalNAc(a1-3)]Gal(b1-4)GlcNAc(b1-6)]GalNAc
# Procedure, shortened: as §1
# [11] = target: Fuc(a1-3)[Gal(b1-4)]GlcNAc(b1-6)GalNAc
# Procedure, shortened: as §1
# [12] = target: Fuc(a1-3)[Gal(b1-4)]GlcNAc(b1-6)[Gal(b1-3)GlcNAc(b1-3)]Gal(b1-4)Glc
# Procedure, shortened: as §1
# Gal(a1-2)Gal = target: Gal(a1-2)Gal
# Procedure, shortened: as §1
# [13] = target: Gal(a1-3)Gal(b1-4)GlcNAc(b1-2)Man(a1-3)[Gal(a1-3)Gal(b1-4)GlcNAc(b1-2)Man(a1-6)]Man(b1-4)GlcNAc(b1-4)GlcNAc
# Procedure, shortened: as §1
# Gal(a1-3)GalNAc = target: Gal(a1-3)GalNAc
# Procedure, shortened: as §1
# [14] = target: Gal(a1-4)Gal(b1-4)GlcNAc(b1-2)Man(a1-3)[Gal(a1-4)Gal(b1-4)GlcNAc(b1-2)Man(a1-6)]Man(b1-4)GlcNAc(b1-4)GlcNAc
# Procedure, shortened: as §1
# Gal(b1-3)Gal = target: Gal(b1-3)Gal
# Procedure, shortened: as §1
# Gal(b1-3)Gal(b1-4)GlcNAc = target: Gal(b1-3)Gal(b1-4)GlcNAc
# Procedure, shortened: as §1
# [15] = target: Gal(b1-3)GalNAc(a1-3)[Fuc(a1-2)]Gal(b1-4)Glc
# Procedure, shortened: as §1
# [16] = target: Gal(b1-3)GlcNAc(a1-3)Gal(b1-4)GlcNAc
# Procedure, shortened: as §1
# Gal(b1-3)GlcNAc(b1-2)Man = target: Gal(b1-3)GlcNAc(b1-2)Man
# Procedure, shortened: as §1
# [17] = target: Gal(b1-3)GlcNAc(b1-2)Man(a1-3)[Gal(b1-3)GlcNAc(b1-2)Man(a1-6)]Man(b1-4)GlcNAc(b1-4)[Fuc(a1-6)]GlcNAc
# Procedure, shortened: as §1
# [18] = target: Gal(b1-3)GlcNAc(b1-2)Man(a1-3)[GlcNAc(b1-4)][Gal(b1-3)GlcNAc(b1-2)Man(a1-6)]Man(b1-4)GlcNAc(b1-4)GlcNAc
# Procedure, shortened: as §1
# [19] = target: Gal(b1-3)GlcNAc(b1-3)Gal(b1-4)GlcNAc(b1-6)[Gal(b1-3)GlcNAc(b1-3)]Gal(b1-4)Glc
# Procedure, shortened: as §1
# [20] = target: Gal(b1-3)GlcNAc(b1-6)Gal(b1-4)GlcNAc
# Procedure, shortened: as §1
# [21] = target: Gal(b1-3)GlcNAc(b1-6)GalNAc
# Procedure, shortened: as §1
# Gal(b1-3)GlcNAc6S = target: Gal(b1-3)GlcNAc6S
# Procedure, shortened: as §1
# [22] = target: Gal(b1-3)[Neu5Ac(a2-6)]GalNAc
# Procedure, shortened: as §1
# Gal(b1-4)Glc6S = target: Gal(b1-4)Glc6S
# Procedure, shortened: as §1
# [23] = target: Gal(b1-4)GlcNAc(b1-2)[Gal(b1-4)GlcNAc(b1-6)]Man(a1-6)[GlcNAc(b1-4)][Gal(b1-4)GlcNAc(b1-2)[Gal(b1-4)GlcNAc(b1-4)]Man(a1-3)]Man(b1-4)GlcNAc(b1-4)[Fuc(a1-6)]GlcNAc
# Procedure, shortened: as §1
binder,measurement,setting,value
"Epa1-NP-mutant-Y228A (Candida glabrata), Q6VBJ0 (protein) MILNPALFLNKCVCIYTTLILLLLTNGGYATSSNDISLASKDPTTFPLGCSPDITTPKKGLSMELYSYDFRKKGSYPCWDAAYLDPNYPRTGYKSHRLLAKVDGVTGNINFYYHATKGCTPQLGHLPASYNYPKPLTMTNFTMLLYGYFRPKVTGFHTFTISADDLLFVNFGAGNAFDCCRRDSSADHFGNYQAYAIWGSKTAKDELTVHLDAGVYYPIRLFYNNREADGALSFTFKTESNENTVSDFSEYFFSLDDTEEGCPGLISYDSSCASVKTSKIIGIDYHTETPNENLVPITKTIYHLGIPCTGTTTTPLCGSGFYDPLANKCVTINTSSTSSVTKTTSHTTSKEVSFHSSISSQKTLIPKSIPSPYGPIKSQSIPTEMETSSEISSSEYAFSDVISTPSHSPYTKKHSSLNSSSYTSTVIHSLTSYSISQGIFSTSLSEQNITSKSSTDKFSTATSMSNNITQSSIIISQFSTNNENYTTTSMHTSSDKISTETLNNSISTTTSILFSNSSTILKNNTTIISSDKDTHYHPVNPTIVCSTNKTEIICASITQPSISNSNNHWSSSVLKFNSTTVRSTLPSSAGSNETSINVPFSSSTESNTSTSSTSTSNSKMVRSTLPSSAGSNETSISVPFSSSTESNTSTSSTSTSNSKMVRSTLPSSAGSNETSINVPFSSSTESNTSTSSTSTSNSKTVRSTPFSSAGIIMTSLSQRNNKSASSYASSNSKCYNTADSCRKVHSTPSYLLTSSYTSEGVDYDCSLVSTKLKINDTNCVNNKHTTKSCLKTSVTTTIPTLEIKTARKSSSNTIGLHSYPTSSPNKSISSAPIIGYISSFKTIKTASPSYQTSDLTTITTITSLNNPGSTAVENTHESNDKSRKTSSNDISSKHSVIKETKDAVESSNKSHQTNTLKCSSIIIASSSHNSYESLGGTTLTLTLSKVYSPQNNDTLPFLEISEVNPSRTVLPESSKMMQYLTSTEERNKTARNTIATNIVSISTFHFEGEGNAIRMGYTQLLLMLIGIIVMNIGT",glycan array binding signal (z-score),[1],-0.261
same,glycan array binding signal (z-score),[2],-0.098
same,glycan array binding signal (z-score),[3],-0.023
same,glycan array binding signal (z-score),[4],-0.027
same,glycan array binding signal (z-score),[5],-0.103
same,glycan array binding signal (z-score),[6],-0.325
same,glycan array binding signal (z-score),[7],-0.203
same,glycan array binding signal (z-score),[8],-0.281
same,glycan array binding signal (z-score),[9],0.018
same,glycan array binding signal (z-score),[10],-0.156
same,glycan array binding signal (z-score),[11],-0.289
same,glycan array binding signal (z-score),[12],-0.025
same,glycan array binding signal (z-score),Gal(a1-2)Gal,-0.233
same,glycan array binding signal (z-score),[13],-0.232
same,glycan array binding signal (z-score),Gal(a1-3)GalNAc,-0.151
same,glycan array binding signal (z-score),[14],0.054
same,glycan array binding signal (z-score),Gal(b1-3)Gal,11.6
same,glycan array binding signal (z-score),Gal(b1-3)Gal(b1-4)GlcNAc,10.2
same,glycan array binding signal (z-score),[15],0.088
same,glycan array binding signal (z-score),[16],-0.17
same,glycan array binding signal (z-score),Gal(b1-3)GlcNAc(b1-2)Man,3.19
same,glycan array binding signal (z-score),[17],2.29
same,glycan array binding signal (z-score),[18],2.24
same,glycan array binding signal (z-score),[19],2.26
same,glycan array binding signal (z-score),[20],2.32
same,glycan array binding signal (z-score),[21],-0.142
same,glycan array binding signal (z-score),Gal(b1-3)GlcNAc6S,7.1
same,glycan array binding signal (z-score),[22],0.209
same,glycan array binding signal (z-score),Gal(b1-4)Glc6S,2.93
same,glycan array binding signal (z-score),[23],0.803
